Consider 35 molecules from PubChem BioAssay.
Further: test concentration not given here.

The nature of one test: MM1S cell viability effects, profiling panel, calcein-AM fluorescence, 48 h, basal (AID 1165).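 Further: viability of MM1S multiple myeloma cells under basal unstimulated conditions.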 Conditions: higher = more signal.
Consider `CCOC(=O)C[C@H]1[C@H](OC(=O)c2cc3ccccc3oc2=O)[C@@H](NC(=O)c2ccccc2)c2cc(OCCCO)ccc2N1C(=O)c1ccc2ccccc2n1`, for which the z-score was -0.0357.

On to `CCN(CC)c1ccc(N2CC=CC34O[C@@H]5C=CCCOC(=O)C5[C@H]3C(=O)N(CCCCCCO)[C@@H]4C2=O)cc1` (some centres undefined), for which the z-score is 1.97.

`COC(=O)[C@@]1(Cc2ccccc2)[C@H]2c3cc(C(=O)N(C)C)n(Cc4ccsc4Br)c3C[C@H]2CN1C(=O)c1ccccc1`: the z-score was -1.13.

In the case of `COCCOC(=O)N1C(=O)[C@@]2(c3ccccc31)[C@H](c1ccccc1OCCO)N1[C@H](c3ccccc3)[C@H](c3ccccc3)OC(=O)[C@H]1[C@@H]2C(=O)N1CCN(c2ncccn2)CC1`, the z-score is -1.7. As to `O[C@@H](Cc1ccccc1)[C@H]1C2C=CCCC=C2CN1Cc1cccc(Cl)c1` (some centres undefined), the z-score was -3.23. On the same count and under the same terms, in the case of `COc1cc2c(cc1OC)CN(C(=O)[C@@H]1[C@H]3C(=O)O[C@H](c4ccccc4)[C@H](c4ccccc4)N3[C@H](c3ccccc3OCCO)[C@@]13C(=O)Nc1ccc(C#CCCO)cc13)CC2` it was -0.777. Same read-out and setting: in the case of `Cc1ccc(S[C@]2(C(=O)O)CC(=O)N(C(C)C)[C@@H]2c2ccc(CO)cc2I)cc1` it was -2.36. As for `O=C1O[C@H](c2ccccc2)[C@H](c2ccccc2)N2[C@H]1[C@@H](C(=O)N1CCCCCCC1)[C@]1(C(=O)Nc3ccc(C#CCCO)cc31)[C@H]2c1ccccc1OCCO`, the z-score is -1. Same read-out and setting: then `C=CCNC(=O)[C@@H]1[C@H]2C(=O)O[C@H](c3ccccc3)[C@H](c3ccccc3)N2[C@H](c2ccc(O)cc2)[C@@]12C(=O)N(C(=O)OCCOC)c1ccc(C#CCNC(N)=O)cc12`, with 0.768. Same read-out and setting: then `O=C(c1ccccc1)N1C(=O)[C@@]2(Cc3ccccc31)N=C(c1ccc(OCCCO)cc1)O[C@H]2c1ccccc1`, with -3.54. Turning to `C=C(/C(=C/C[C@H](OC(C)=O)c1ccccc1OCCO)c1cnc2ccccc2c1)C(C)C`, the z-score was -3.32. As to `CC(C)C(CO)N1C(=O)[C@@H]2C3C(=O)OCCC/C=C\[C@H]3OC23C=CCN(CCN2CCOCC2)C(=O)[C@@H]13` (some centres undefined), the z-score was 0.171. On the same count and under the same terms, in the case of `CCCC[C@H]1OB(O)C[C@H]2C1=C(COC)C[C@H]1C(=O)N(C)C(=O)[C@H]12` it was -1.34. `COC(=O)[C@@]1(Cc2ccc(F)cc2)[C@H]2c3cc(C(=O)N(C)C)n(Cc4ccc(Cl)c(C(F)(F)F)c4)c3C[C@H]2CN1C(=O)c1ccccc1`: the z-score is -2.26. As to `COc1ccc(CCNC(=O)[C@@]2(Sc3ccc(C)cc3)CC(=O)N(C3Cc4ccccc4C3)[C@@H]2c2ccc(CO)cc2I)cc1`, the z-score was -2.56.

`CCCC[C@H]1OB(O)C[C@H]2C1=C(COC)Cn1c(=O)n(-c3ccccc3)c(=O)n12`: the z-score is -1.16. On the same count and under the same terms, then `CN(C)CCCCCCNC(=O)[C@@H]1C[C@@H]2C(=O)N[C@@H](Cc3ccccc3)C(=O)N2[C@@H]1c1ccc(O)cc1`, with -1.45; and `C=C(COC)/C(=C/C[C@H](OC(C)=O)c1ccc(CO)o1)c1cc(C(=O)OC)ccc1OC`, with -0.659; and `COC(=O)[C@@]1(Cc2ccc(OC)cc2)[C@@H]2C(=CC(=O)[C@H]2CC(=O)C(=O)N2CCCC2)CN1C(=O)c1ccccc1`, with -0.565. Still for that read-out and setting: then `Cc1ccc(N2C(=O)c3ccccc3[C@@H](C(=O)NC3CC3)[C@@H]2c2ccc(CO)cc2)nc1`, with 0.0291; and `COCCOC(=O)N1C(=O)[C@@]2(c3cc(C#CCC(C(=O)OC)C(=O)OC)ccc31)[C@H](C(=O)Nc1nc3ccccc3s1)[C@H]1C(=O)O[C@H](c3ccccc3)[C@H](c3ccccc3)N1[C@@H]2c1ccccc1OCCO`, with -0.139; and `COCCOC(=O)N1C(=O)[C@@]2(c3cc(C#CCC(C(=O)OC)C(=O)OC)ccc31)[C@H](c1ccccc1OCCO)N1[C@H](c3ccccc3)[C@H](c3ccccc3)OC(=O)[C@H]1[C@@H]2C(=O)NC[C@H](O)c1ccccc1`, with -3.44. Turning to `CCCC[C@@H]1C[C@H]1[C@@H](NC(=O)c1ccccc1)c1ccc(C(=O)OC)cc1`, the z-score is -1.2.

With `O=C1[C@@]23C=C(Br)[C@H](C[C@@H]2CCOC3)[C@@]12CO2`, the z-score was -1.89.

A short description of another test: basal RPMI8226 viability, no added stimulus, profiling panel, cell-based, calcein-AM fluorescence, 48 h, PK04 Diversity Set (AID 1166).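 Further: cells grown under basal conditions without added stimulus.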 To be noted: RPMI8226 myeloma viability, higher = more signal.
Turning to `C=C(/C(=C/C[C@H](OC(C)=O)c1ccc(CO)o1)c1cc(C(=O)OC)ccc1OC)C(C)C`, the z-score is -2.03.

As to `COC(=O)[C@@]1(Cc2ccccc2)N=C(c2ccc(OCCCO)cc2)O[C@H]1c1ccccc1`, the z-score was -3.94. On the same count and under the same terms, then `CC(C)C[C@@H]1NC(=O)[C@@H]2C[C@H](C(=O)NCc3ccc(F)cc3)[C@H](c3cccc(OCCO)c3)N2C1=O`, with 0.828. Still for that read-out and setting: in the case of `O=C1c2ccccc2[C@](Cc2ccccc2I)(C(=O)NCCN2CCOCC2)[C@H](c2ccc(CO)cc2)N1C1CCCCC1` it was -1.22.

For the molecule `O=C1c2ccccc2[C@](Cc2ccccc2I)(C(=O)NCCN2CCOCC2)[C@H](c2ccc(CO)cc2)N1Cc1ccccc1Cl`, the z-score was -1.88. The same measure, in the same setting: then `CC(C)C(=C=CC[C@@H](O)c1ccc(OCCO)cc1)C[C@@H](O)COCc1ccccc1`, with 0.471; and `COC(=O)[C@]1(CCC(=O)OC(C)(C)C)N=C(c2ccc(OCCCO)cc2)O[C@@H]1c1ccccc1CN=[N+]=[N-]`, with -3.95; and `NC(=O)NCC#Cc1ccc2c(c1)[C@]1(C(=O)N2)[C@H](c2ccccc2OCCO)N2[C@H](c3ccccc3)[C@H](c3ccccc3)OC(=O)[C@H]2[C@@H]1C(=O)Nc1nc2ccccc2s1`, with -0.048. As for `C=CCC(OC(C)=O)[C@@H]1[C@@H](N(Cc2ccc(-c3ccccc3)cc2)C(=O)Cc2ccc(OC)cc2)c2cc(OCCCO)ccc2N1C(=O)Cc1ccc2ccccc2c1` (some centres undefined), the z-score was -0.252.

Take `C=C(CCCC)C(=O)CC[C@@H](OC(=O)c1ccccc1-c1ccccc1C(=O)O)c1ccc(OCCO)cc1`: the z-score was -3.04. With `CCCC[C@@H]1C[C@H]1[C@@H](NC(=O)c1ccco1)c1ccccc1C(F)(F)F`, the z-score is -0.484.

`CCOC(=O)C[C@H]1[C@H](OC(=O)c2cc3ccccc3oc2=O)[C@@H](NC(=O)c2ccccc2)c2cc(OCCCO)ccc2N1C(=O)c1ccc2ccccc2n1`: the z-score was -1.08.

Regarding `CCN(CC)c1ccc(N2CC=CC34O[C@@H]5C=CCCOC(=O)C5[C@H]3C(=O)N(CCCCCCO)[C@@H]4C2=O)cc1` (some centres undefined), the z-score is 0.401. Still for that read-out and setting: in the case of `COC(=O)[C@@]1(Cc2ccccc2)[C@H]2c3cc(C(=O)N(C)C)n(Cc4ccsc4Br)c3C[C@H]2CN1C(=O)c1ccccc1` it was -1.34.

Consider `COCCOC(=O)N1C(=O)[C@@]2(c3ccccc31)[C@H](c1ccccc1OCCO)N1[C@H](c3ccccc3)[C@H](c3ccccc3)OC(=O)[C@H]1[C@@H]2C(=O)N1CCN(c2ncccn2)CC1`, for which the z-score is -0.949.

As for `O[C@@H](Cc1ccccc1)[C@H]1C2C=CCCC=C2CN1Cc1cccc(Cl)c1` (some centres undefined), the z-score was -2.25. As for `COc1cc2c(cc1OC)CN(C(=O)[C@@H]1[C@H]3C(=O)O[C@H](c4ccccc4)[C@H](c4ccccc4)N3[C@H](c3ccccc3OCCO)[C@@]13C(=O)Nc1ccc(C#CCCO)cc13)CC2`, the z-score was -0.803.

`Cc1ccc(S[C@]2(C(=O)O)CC(=O)N(C(C)C)[C@@H]2c2ccc(CO)cc2I)cc1`: the z-score is -0.902. On the same count and under the same terms, in the case of `O=C1O[C@H](c2ccccc2)[C@H](c2ccccc2)N2[C@H]1[C@@H](C(=O)N1CCCCCCC1)[C@]1(C(=O)Nc3ccc(C#CCCO)cc31)[C@H]2c1ccccc1OCCO` it was -3.71; in that of `C=CCNC(=O)[C@@H]1[C@H]2C(=O)O[C@H](c3ccccc3)[C@H](c3ccccc3)N2[C@H](c2ccc(O)cc2)[C@@]12C(=O)N(C(=O)OCCOC)c1ccc(C#CCNC(N)=O)cc12`, 1.09; in that of `O=C(c1ccccc1)N1C(=O)[C@@]2(Cc3ccccc31)N=C(c1ccc(OCCCO)cc1)O[C@H]2c1ccccc1`, -4.36. Same read-out and setting: in the case of `C=C(/C(=C/C[C@H](OC(C)=O)c1ccccc1OCCO)c1cnc2ccccc2c1)C(C)C` it was -2.23; in that of `CC(C)C(CO)N1C(=O)[C@@H]2C3C(=O)OCCC/C=C\[C@H]3OC23C=CCN(CCN2CCOCC2)C(=O)[C@@H]13` (some centres undefined), -0.378; in that of `CCCC[C@H]1OB(O)C[C@H]2C1=C(COC)C[C@H]1C(=O)N(C)C(=O)[C@H]12`, -0.744. Same read-out and setting: then `COC(=O)[C@@]1(Cc2ccc(F)cc2)[C@H]2c3cc(C(=O)N(C)C)n(Cc4ccc(Cl)c(C(F)(F)F)c4)c3C[C@H]2CN1C(=O)c1ccccc1`, with -4.06; and `COc1ccc(CCNC(=O)[C@@]2(Sc3ccc(C)cc3)CC(=O)N(C3Cc4ccccc4C3)[C@@H]2c2ccc(CO)cc2I)cc1`, with -1.99; and `CCCC[C@H]1OB(O)C[C@H]2C1=C(COC)Cn1c(=O)n(-c3ccccc3)c(=O)n12`, with -0.657. Regarding `CN(C)CCCCCCNC(=O)[C@@H]1C[C@@H]2C(=O)N[C@@H](Cc3ccccc3)C(=O)N2[C@@H]1c1ccc(O)cc1`, the z-score was -0.571.

In the case of `C=C(COC)/C(=C/C[C@H](OC(C)=O)c1ccc(CO)o1)c1cc(C(=O)OC)ccc1OC`, the z-score is -0.0381. Regarding `COC(=O)[C@@]1(Cc2ccc(OC)cc2)[C@@H]2C(=CC(=O)[C@H]2CC(=O)C(=O)N2CCCC2)CN1C(=O)c1ccccc1`, the z-score is -1.17. On to `Cc1ccc(N2C(=O)c3ccccc3[C@@H](C(=O)NC3CC3)[C@@H]2c2ccc(CO)cc2)nc1`, for which the z-score was -2.27. Still for that read-out and setting: in the case of `COCCOC(=O)N1C(=O)[C@@]2(c3cc(C#CCC(C(=O)OC)C(=O)OC)ccc31)[C@H](C(=O)Nc1nc3ccccc3s1)[C@H]1C(=O)O[C@H](c3ccccc3)[C@H](c3ccccc3)N1[C@@H]2c1ccccc1OCCO` it was 0.199; in that of `COCCOC(=O)N1C(=O)[C@@]2(c3cc(C#CCC(C(=O)OC)C(=O)OC)ccc31)[C@H](c1ccccc1OCCO)N1[C@H](c3ccccc3)[C@H](c3ccccc3)OC(=O)[C@H]1[C@@H]2C(=O)NC[C@H](O)c1ccccc1`, -3.9; in that of `CCCC[C@@H]1C[C@H]1[C@@H](NC(=O)c1ccccc1)c1ccc(C(=O)OC)cc1`, -2.68.

On to `O=C1[C@@]23C=C(Br)[C@H](C[C@@H]2CCOC3)[C@@]12CO2`, for which the z-score was -0.491.
